Data as given in ChEMBL document CHEMBL4513216, “Probing the Open Global Health Chemical Diversity Library for Multistage-Active Starting Points for Next-Generation Antimalarials” (ACS Infect Dis, 2020).
Among all 69,000 compounds or so, about 8,600 (12%) showed an effect of 50% or more. The list comes from a sample in which strong results are over-represented; it also holds similar structures and randomly drawn compounds.

Test system: Plasmodium berghei
Experiment: Screen against P. berghei liver stage (PbLuc), transformed with Luciferase, at 10uM
Type: functional, HepG2
Conditions: tested at 10 uM

SMILES | INHIBITION [%]
CSCCC(=O)N1CCc2c(ncnc2N2CCOCC2)C1 | -103
Cc1cc(C)n(C2CCN(S(C)(=O)=O)CC2)n1 | -0.232
Cn1c(C(=O)N2CCC(C(N)=O)C2)c(Cl)c2ccccc21 (centres undefined) | -20.5
Cn1cc([C@@H]2CN(S(=O)(=O)c3cccs3)C[C@H]2N)c2ccncc21 | 41.9
COCC1CN(Cc2ccc(F)cc2)Cc2nn(C)cc21 (centres undefined) | 8.93
Fc1ccc(-c2nc(CN3CCOC(Cn4cccn4)C3)co2)cc1 (centres undefined) | 58
O=C(Cn1cnnn1)NCC1(O)CCCc2ccccc21 (centres undefined) | 64.7
Cc1ccc(C2CSCCN2C(=O)c2ccncc2)cc1 (centres undefined) | -2.39
Cc1ccc(S(=O)(=O)N2C[C@H](C3CC3)[C@@H](N)C2)cc1F | 22.5
Cc1ccc2cc(C3(O)CCN(C(=O)CSC(C)C)CC3)ccc2n1 | 81.6
CCn1nc(C)c2c1cnn2CCNS(C)(=O)=O | 16.8
Oc1cc(CN2CCC(O)(Cn3ccnc3)CC2)nc2c(Cl)cccc12 | 27.6
CS(=O)(=O)N1CCCC(C(=O)Nc2cnn(COCC(F)(F)F)c2)C1 (centres undefined) | 4.08
O=C(NC1CCC1)[C@H]1C[C@H]2CN(C(=O)Nc3ccc(F)cc3)C[C@@H]1O2 | 1.9
Cc1ccc(-c2noc(CN3CCOC(Cn4cccn4)C3)n2)cc1 (centres undefined) | 48.6
CO[C@@H]1CN(c2ccccc2)S(=O)(=O)[C@@]12CCN(S(C)(=O)=O)C2 | 39.6
Fc1ccc(F)c(CN2CCC(c3cnccn3)CC2)c1 | 34.1
CSc1ncccc1C(=O)NCCC(O)c1cccs1 (centres undefined) | 26
Cc1cc(C)cc(N2CCN(Cc3cccnc3)CC2=O)c1 | 41.5
Cc1ccc(S(=O)(=O)NC(=O)C2(c3ccccc3)CCC2)c(C)c1 | 21.1
Cc1ncc(CN(C)C(=O)Nc2cccc(N3CCOC3=O)c2)s1 | 28
O=C1[C@@H]2CC[C@@H](CN(C3CCOCC3)C2)N1Cc1cscn1 | 33
Cn1ccc(CN2CCC(Cc3ccccc3)CC2)cc1=O | -0.219
c1ccc(NCc2cnc3n2CCN(CC2CCOC2)CC3)nc1 (centres undefined) | 27.6
CC(c1ccccc1)N(C)C(=O)CNCCn1cccn1 (centres undefined) | 31.1
COCCCNC(=O)c1nnsc1-c1ccccc1 | -6.42
Cc1sc(Br)cc1S(=O)(=O)NCCN | 45

SMILES | INHIBITION [%]
Cc1ncc(CN2CCC3(CC2)CC(=O)N(C)C3)cn1 | 55.9
OC(CN(Cc1ccccc1)Cc1ccccn1)c1cccs1 (centres undefined) | 55.9
CC(C)NCc1cccnc1N1CCN(c2ccccn2)CC1 | 37.7
COc1ccc(-n2nc(C)c(C(C)=O)c2C)cc1C(N)=O | -17.5
Cc1nnc(N2CCOC(C)(C(=O)N(C)C)C2)c2ccccc12 (centres undefined) | -9.51
COc1ccccc1C1SCC(=O)Nc2n[nH]cc21 (centres undefined) | 42.6
CC(C)C(C(=O)N1CCC2(CC1)CN(C)C(=O)O2)c1ccccc1 (centres undefined) | 56.3
CC(=O)N1CC(=O)N(c2ccccc2)CC12CCN(Cc1ccoc1)C2 (centres undefined) | 38.3
Cc1ccc(-c2noc(CN3CCCC(Cn4cncn4)C3)n2)cc1 (centres undefined) | 48.2
CS(=O)(=O)c1ccc(CNC(=O)N2CCC(CO)CC2)cc1 | 17.4
CC(C)CN(C)S(=O)(=O)c1ccc(Cl)cc1C#N | -10.4
FC1(F)CCN(Cc2ccncc2)CC12CCN(c1cccnc1)C2 (centres undefined) | 91.9
CN(C)C(=O)N1CC2(CCN(S(C)(=O)=O)CC2)c2ccccc21 | -43.1
COc1ccccc1NC(=O)C1(c2ccccc2)CCOCC1 | 6.26
COCCOCC(=O)N(Cc1cccc(C)c1)C(C)C | 5.94
CC(C)c1ocnc1C(=O)NC(c1nnc2n1CCNCC2)C(C)C (centres undefined) | 65.5
O=C(NC1(c2nnn(CC3CC3)n2)CCCC1)c1ccccc1 | 42
CCOc1ccc(CC(=O)N2CCN(c3nccn3C)CC2)cc1 | 15
CCN(CC1CCCO1)S(=O)(=O)N1CCCCCC1 (centres undefined) | -9.21
Cn1ccnc1-c1nccn1C[C@@H]1CCCN2CCCC[C@H]12 | 12
CS(=O)(=O)NCCN1CCCC1c1ccc(Cl)cc1 (centres undefined) | 50.3
Cc1nc(O)ccc1C(=O)NCc1ncccc1F | 12.6
COc1cccc(-n2nnc(C(=O)N3CCCC3)c2C)c1 | 2.26
CC(C)N1CCC(Cc2cncc(-c3cc(F)ccc3C(=O)O)n2)CC1 | 41.2
Cn1ccn2ncc(C(=O)NCc3cccnc3N3CCCC(O)C3)c12 (centres undefined) | 28.8
c1cnnc(N2CCCC2CNCc2noc(C3CC3)n2)c1 (centres undefined) | -29.8
Cc1cccc2c1cnn2CCCNC(=O)C1CC1 | 66.5
